Measurements: the supplement of paper PMC4466140

What follows are binders tested against AgAbp1 (assay: SPOT peptide array binding signal intensity (averaged, normalized) (arbitrary units (background-subtracted, floor 0; scale differs between SH3 domains)); higher = stronger binding of the SH3 domain to the peptide).
In short: (§1)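 E. coli BL21(DE3) was used to express GST-fused SH3 domains from four yeast species, which were then purified on glutathione Sepharose. These were incubated at 10 μg/ml in TBS-based blocking buffer overnight at 4°C on cellulose membranes carrying synthetic 15-mer peptides, in which cysteines were replaced by serines. Binding signal is the replicate average of normalized, background-subtracted spot intensity, in arbitrary units that differ between domains.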

Binder	SPOT peptide array binding signal intensity
KTRLRPAFIQQLWSS	12

The binders below were run against AgBbc1 in the same assay as above.
In short: as §1

Binder	SPOT peptide array binding signal intensity
KTRLRPAFIQQLWSS	18.8

These binders were tested against AgBem1-D1 in the same assay as above.
In short: as §1

Binder	SPOT peptide array binding signal intensity
KTRLRPAFIQQLWSS	181

The binders below were run against AgBzz1-D1 in the same assay as above.
In short: as §1

Binder	SPOT peptide array binding signal intensity
KTRLRPAFIQQLWSS	82.5

Each binder was assayed against AgBzz1-D2 in the same assay as above.
In short: as §1

Binder	SPOT peptide array binding signal intensity
KTRLRPAFIQQLWSS	32.5

What follows are binders tested against AgCyk3 in the same assay as above.
In short: as §1

Binder	SPOT peptide array binding signal intensity
KTRLRPAFIQQLWSS	1

What follows are binders tested against AgFus1 in the same assay as above.
In short: as §1

Binder	SPOT peptide array binding signal intensity
KTRLRPAFIQQLWSS	286

What follows are binders tested against AgHof1 in the same assay as above.
In short: as §1

Binder	SPOT peptide array binding signal intensity
KTRLRPAFIQQLWSS	45.5

Each binder was assayed against AgHse1 in the same assay as above.
In short: as §1

Binder	SPOT peptide array binding signal intensity
KTRLRPAFIQQLWSS	630

Each binder was assayed against AgLsb1 in the same assay as above.
In short: as §1

Binder	SPOT peptide array binding signal intensity
KTRLRPAFIQQLWSS	1

What follows are binders tested against AgLsb4 in the same assay as above.
In short: as §1

Binder	SPOT peptide array binding signal intensity
KTRLRPAFIQQLWSS	29.5

Each binder was assayed against AgMyo5 in the same assay as above.
In short: as §1

Binder	SPOT peptide array binding signal intensity
KTRLRPAFIQQLWSS	3

The binders below were run against AgNbp2 in the same assay as above.
In short: as §1

Binder	SPOT peptide array binding signal intensity
KTRLRPAFIQQLWSS	94.5

What follows are binders tested against AgRvs167 in the same assay as above.
In short: as §1

Binder	SPOT peptide array binding signal intensity
KTRLRPAFIQQLWSS	2.83

Each binder was assayed against AgSho1 in the same assay as above.
In short: as §1

Binder	SPOT peptide array binding signal intensity
KTRLRPAFIQQLWSS	12

Each binder was assayed against AgSla1-D1-D2 in the same assay as above.
In short: as §1

Binder	SPOT peptide array binding signal intensity
KTRLRPAFIQQLWSS	18

What follows are binders tested against AgSla1-D3 in the same assay as above.
In short: as §1

Binder	SPOT peptide array binding signal intensity
KTRLRPAFIQQLWSS	19.8

These binders were tested against CaAbp1-D1 in the same assay as above.
In short: as §1

Binder	SPOT peptide array binding signal intensity
KTRLRPAFIQQLWSS	130

What follows are binders tested against CaAbp1-D2 in the same assay as above.
In short: as §1

Binder	SPOT peptide array binding signal intensity
KTRLRPAFIQQLWSS	38.5

Each binder was assayed against CaBbc1 in the same assay as above.
In short: as §1

Binder	SPOT peptide array binding signal intensity
KTRLRPAFIQQLWSS	82.5

Each binder was assayed against CaBem1-D1 in the same assay as above.
In short: as §1

Binder	SPOT peptide array binding signal intensity
KTRLRPAFIQQLWSS	46

Each binder was assayed against CaBzz1-D1 in the same assay as above.
In short: as §1

Binder	SPOT peptide array binding signal intensity
KTRLRPAFIQQLWSS	58.5

The binders below were run against CaBzz1-D2 in the same assay as above.
In short: as §1

Binder	SPOT peptide array binding signal intensity
KTRLRPAFIQQLWSS	59

The binders below were run against CaCyk3 in the same assay as above.
In short: as §1

Binder	SPOT peptide array binding signal intensity
KTRLRPAFIQQLWSS	6

These binders were tested against CaFus1 in the same assay as above.
In short: as §1

Binder	SPOT peptide array binding signal intensity
KTRLRPAFIQQLWSS	912

The binders below were run against CaHof1 in the same assay as above.
In short: as §1

Binder	SPOT peptide array binding signal intensity
KTRLRPAFIQQLWSS	2

Each binder was assayed against CaHse1 in the same assay as above.
In short: as §1

Binder	SPOT peptide array binding signal intensity
KTRLRPAFIQQLWSS	10.8

Each binder was assayed against CaLsb1 in the same assay as above.
In short: as §1

Binder	SPOT peptide array binding signal intensity
KTRLRPAFIQQLWSS	0.5

The binders below were run against CaLsb4 in the same assay as above.
In short: as §1

Binder	SPOT peptide array binding signal intensity
KTRLRPAFIQQLWSS	14

Each binder was assayed against CaMyo5 in the same assay as above.
In short: as §1

Binder	SPOT peptide array binding signal intensity
KTRLRPAFIQQLWSS	4

Each binder was assayed against CaNbp2 in the same assay as above.
In short: as §1

Binder	SPOT peptide array binding signal intensity
KTRLRPAFIQQLWSS	338

Each binder was assayed against CaRvs167 in the same assay as above.
In short: as §1

Binder	SPOT peptide array binding signal intensity
KTRLRPAFIQQLWSS	17.3

What follows are binders tested against CaRvs167-3 in the same assay as above.
In short: as §1

Binder	SPOT peptide array binding signal intensity
KTRLRPAFIQQLWSS	2

These binders were tested against CaSho1 in the same assay as above.
In short: as §1

Binder	SPOT peptide array binding signal intensity
KTRLRPAFIQQLWSS	338

What follows are binders tested against CaSla1-D1-D2 in the same assay as above.
In short: as §1

Binder	SPOT peptide array binding signal intensity
KTRLRPAFIQQLWSS	≤ 0

Each binder was assayed against CaSla1-D3 in the same assay as above.
In short: as §1

Binder	SPOT peptide array binding signal intensity
KTRLRPAFIQQLWSS	9.5

Each binder was assayed against ScAbp1 in the same assay as above.
In short: as §1

Binder	SPOT peptide array binding signal intensity
KTRLRPAFIQQLWSS	17

What follows are binders tested against ScBbc1 in the same assay as above.
In short: as §1

Binder	SPOT peptide array binding signal intensity
KTRLRPAFIQQLWSS	6.25

Each binder was assayed against ScBem1-D1 in the same assay as above.
In short: as §1

Binder	SPOT peptide array binding signal intensity
KTRLRPAFIQQLWSS	60

These binders were tested against ScBzz1-D1 in the same assay as above.
In short: as §1

Binder	SPOT peptide array binding signal intensity
KTRLRPAFIQQLWSS	29.5

What follows are binders tested against ScBzz1-D2 in the same assay as above.
In short: as §1

Binder	SPOT peptide array binding signal intensity
KTRLRPAFIQQLWSS	82.5

The binders below were run against ScCyk3 in the same assay as above.
In short: as §1

Binder	SPOT peptide array binding signal intensity
KTRLRPAFIQQLWSS	47

These binders were tested against ScFus1 in the same assay as above.
In short: as §1

Binder	SPOT peptide array binding signal intensity
KTRLRPAFIQQLWSS	170

Each binder was assayed against ScHof1 in the same assay as above.
In short: as §1

Binder	SPOT peptide array binding signal intensity
KTRLRPAFIQQLWSS	5.75

The binders below were run against ScHse1 in the same assay as above.
In short: as §1

Binder	SPOT peptide array binding signal intensity
KTRLRPAFIQQLWSS	1510

What follows are binders tested against ScLsb1 in the same assay as above.
In short: as §1

Binder	SPOT peptide array binding signal intensity
KTRLRPAFIQQLWSS	≤ 0

These binders were tested against ScLsb2 in the same assay as above.
In short: as §1

Binder	SPOT peptide array binding signal intensity
KTRLRPAFIQQLWSS	≤ 0

These binders were tested against ScLsb3 in the same assay as above.
In short: as §1

Binder	SPOT peptide array binding signal intensity
KTRLRPAFIQQLWSS	74.5

These binders were tested against ScLsb4 in the same assay as above.
In short: as §1

Binder	SPOT peptide array binding signal intensity
KTRLRPAFIQQLWSS	1.5

Each binder was assayed against ScMyo3 in the same assay as above.
In short: as §1

Binder	SPOT peptide array binding signal intensity
KTRLRPAFIQQLWSS	10

These binders were tested against ScMyo5 in the same assay as above.
In short: as §1

Binder	SPOT peptide array binding signal intensity
KTRLRPAFIQQLWSS	3.5

Each binder was assayed against ScNbp2 in the same assay as above.
In short: as §1

Binder	SPOT peptide array binding signal intensity
KTRLRPAFIQQLWSS	121

The binders below were run against ScPex13 in the same assay as above.
In short: as §1

Binder	SPOT peptide array binding signal intensity
KTRLRPAFIQQLWSS	6.25

The binders below were run against ScRvs167 in the same assay as above.
In short: as §1

Binder	SPOT peptide array binding signal intensity
KTRLRPAFIQQLWSS	13

Each binder was assayed against ScSho1 in the same assay as above.
In short: as §1

Binder	SPOT peptide array binding signal intensity
KTRLRPAFIQQLWSS	431

What follows are binders tested against ScSla1-D1-D2 in the same assay as above.
In short: as §1

Binder	SPOT peptide array binding signal intensity
KTRLRPAFIQQLWSS	36

The binders below were run against ScSla1-D3 in the same assay as above.
In short: as §1

Binder	SPOT peptide array binding signal intensity
KTRLRPAFIQQLWSS	27.5

These binders were tested against SpAbp1-D1 in the same assay as above.
In short: as §1

Binder	SPOT peptide array binding signal intensity
KTRLRPAFIQQLWSS	54.5

The binders below were run against SpBbc1 in the same assay as above.
In short: as §1

Binder	SPOT peptide array binding signal intensity
KTRLRPAFIQQLWSS	4

These binders were tested against SpBzz1-D1 in the same assay as above.
In short: as §1

Binder	SPOT peptide array binding signal intensity
KTRLRPAFIQQLWSS	170

The binders below were run against SpBzz1-D2 in the same assay as above.
In short: as §1

Binder	SPOT peptide array binding signal intensity
KTRLRPAFIQQLWSS	1

Each binder was assayed against SpCyk3 in the same assay as above.
In short: as §1

Binder	SPOT peptide array binding signal intensity
KTRLRPAFIQQLWSS	5

What follows are binders tested against SpHof1 in the same assay as above.
In short: as §1

Binder	SPOT peptide array binding signal intensity
KTRLRPAFIQQLWSS	117

Each binder was assayed against SpHof1-2 in the same assay as above.
In short: as §1

Binder	SPOT peptide array binding signal intensity
KTRLRPAFIQQLWSS	13.2

What follows are binders tested against SpHof1-3 in the same assay as above.
In short: as §1

Binder	SPOT peptide array binding signal intensity
KTRLRPAFIQQLWSS	571

Each binder was assayed against SpHse1 in the same assay as above.
In short: as §1

Binder	SPOT peptide array binding signal intensity
KTRLRPAFIQQLWSS	696

Each binder was assayed against SpLsb1 in the same assay as above.
In short: as §1

Binder	SPOT peptide array binding signal intensity
KTRLRPAFIQQLWSS	≤ 0

The binders below were run against SpLsb4 in the same assay as above.
In short: as §1

Binder	SPOT peptide array binding signal intensity
KTRLRPAFIQQLWSS	7

Each binder was assayed against SpMyo1 in the same assay as above.
In short: as §1

Binder	SPOT peptide array binding signal intensity
KTRLRPAFIQQLWSS	3

These binders were tested against SpNbp2 in the same assay as above.
In short: as §1

Binder	SPOT peptide array binding signal intensity
KTRLRPAFIQQLWSS	58.5

The binders below were run against SpPex13 in the same assay as above.
In short: as §1

Binder	SPOT peptide array binding signal intensity
KTRLRPAFIQQLWSS	17

The binders below were run against SpRvs167 in the same assay as above.
In short: as §1

Binder	SPOT peptide array binding signal intensity
KTRLRPAFIQQLWSS	6.67

Each binder was assayed against SpSla1-D1-D2 in the same assay as above.
In short: as §1

Binder	SPOT peptide array binding signal intensity
KTRLRPAFIQQLWSS	≤ 0

What follows are binders tested against SpSla1-D3 in the same assay as above.
In short: as §1

Binder	SPOT peptide array binding signal intensity
KTRLRPAFIQQLWSS	8
